Common to all, as to assay: glycan array binding signal (z-score within array); higher = stronger binding
Conditions in all cases: glycan notation: IUPAC condensed, linker removed; mutation: E41A

Experiment [1] has as its target Man(a1-2)Man(a1-2)Man(a1-3)Man. The method, boiled down:
(§1)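 Negative Z-scores can be read as non-binding. The Z-score is calculated within each array and then averaged across arrays of one protein sequence at different concentrations or buffers and across linkers. Arrays, 3228 in all, were curated from the Consortium for Functional Glycomics database and kept only where the protein sequence was available.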

Experiment [2] deals with Man(a1-2)Man(a1-2)Man(a1-6)[Man(a1-3)]Man. The method, boiled down:
as §1

The next experiment addresses Man(a1-2)Man(a1-3)Man. The method, boiled down: as §1
Experiment [3] has as its target Man(a1-2)Man(a1-3)[Man(a1-2)Man(a1-6)]Man. Put shortly: as §1
Experiment [4] deals with Man(a1-2)Man(a1-3)[Man(a1-2)Man(a1-6)]Man(a1-6)[Man(a1-2)Man(a1-2)Man(a1-3)]Man. The method, boiled down:
as §1

In experiment [5] the target is Man(a1-2)Man(a1-3)[Man(a1-6)]Man(a1-6)[Man(a1-2)Man(a1-3)]Man(b1-4)GlcNAc(b1-4)GlcNAc. The method, boiled down: as §1
Experiment [6] deals with Man(a1-2)Man(a1-6)[Man(a1-3)]Man(a1-6)[Man(a1-2)Man(a1-2)Man(a1-3)]Man. Put shortly:
as §1

The target in experiment [7] is Man(a1-2)Man(a1-6)[Man(a1-3)]Man(a1-6)[Man(a1-2)Man(a1-2)Man(a1-3)]Man(b1-4)GlcNAc(b1-4)GlcNAc. Put shortly:
as §1

Experiment [8] addresses Man(a1-3)[Man(a1-6)]Man(a1-6)[Man(a1-2)Man(a1-3)]Man(b1-4)GlcNAc(b1-4)GlcNAc. The method, boiled down:
as §1

Experiment [9] deals with Neu5Ac(a2-3)Gal(b1-3)GlcNAc(b1-2)Man(a1-3)[GlcNAc(b1-4)][Neu5Ac(a2-3)Gal(b1-3)GlcNAc(b1-2)Man(a1-6)]Man(b1-4)GlcNAc(b1-4)GlcNAc. Put shortly: as §1
The target of experiment [10] is Neu5Ac(a2-3)Gal(b1-4)GlcNAc(b1-2)Man. Put shortly:
as §1

Experiment [11] has as its target Neu5Ac(a2-3)Gal(b1-4)GlcNAc(b1-2)Man(a1-3)[GlcNAc(b1-4)][Neu5Ac(a2-3)Gal(b1-4)GlcNAc(b1-2)Man(a1-6)]Man(b1-4)GlcNAc(b1-4)GlcNAc. The method, boiled down: as §1
Experiment [12] addresses Neu5Ac(a2-3)Gal(b1-4)GlcNAc(b1-2)[Neu5Ac(a2-3)Gal(b1-4)GlcNAc(b1-4)]Man(a1-3)[GlcNAc(b1-4)][Neu5Ac(a2-3)Gal(b1-4)GlcNAc(b1-2)[Neu5Ac(a2-3)Gal(b1-4)GlcNAc(b1-6)]Man(a1-6)]Man(b1-4)GlcNAc(b1-4)GlcNAc. Put shortly: as §1
Experiment [13] has as its target Neu5Ac(a2-3)Gal(b1-4)GlcNAc(b1-3)Gal(b1-4)GlcNAc(b1-3)[Neu5Ac(a2-3)Gal(b1-4)GlcNAc(b1-3)Gal(b1-4)GlcNAc(b1-6)]GalNAc. The method, boiled down: as §1
Experiment [14] concerns the target Neu5Ac(a2-3)Gal6S(b1-4)[Fuc(a1-3)]GlcNAc. The method, boiled down: as §1
The target of experiment [15] is Neu5Ac(a2-6)Gal(b1-4)GlcNAc(b1-2)Man(a1-3)[GlcNAc(b1-4)][Neu5Ac(a2-6)Gal(b1-4)GlcNAc(b1-2)Man(a1-6)]Man(b1-4)GlcNAc(b1-4)GlcNAc. The method, boiled down:
as §1

The target in experiment [16] is Neu5Ac(a2-6)Gal(b1-4)GlcNAc(b1-2)Man(a1-3)[Neu5Ac(a2-3)Gal(b1-4)GlcNAc(b1-2)Man(a1-6)]Man(b1-4)GlcNAc(b1-4)GlcNAc. The method, boiled down: as §1
The target of experiment [17] is Neu5Ac(a2-6)Gal(b1-4)GlcNAc(b1-3)Gal(b1-4)GlcNAc(b1-3)Gal(b1-4)GlcNAc(b1-2)Man(a1-3)[Neu5Ac(a2-6)Gal(b1-4)GlcNAc(b1-3)Gal(b1-4)GlcNAc(b1-3)Gal(b1-4)GlcNAc(b1-2)Man(a1-6)]GalNAc. The method, boiled down:
as §1

In experiment [18] the target is Neu5Ac(a2-6)Gal(b1-4)GlcNAc(b1-3)Gal(b1-4)GlcNAc(b1-6)[Gal(b1-3)]GalNAc. The method, boiled down: as §1
For experiment [19], the target named is Neu5Ac(a2-8)Neu5Ac(a2-8)Neu5Ac(a2-3)Gal(b1-4)Glc. The method, boiled down:
as §1

The target of another experiment is Neu5Gc(a2-6)GalNAc. Put shortly:
as §1

The entries come from a sample that favours the strongest signals as a whole.

B1: CVN-E41G (protein)
chain: MHHHHHHENLYFQSGNFSQACYNSAIQGSVLTSTCIRTNGGYNTSSIDLNSVIANVDGSLKWQGSNFIETCRNTQLAGSSELAAECKTRAQQFVSTKINLDDHIAAIDGTLKYE
As for B1, the “glycan array binding signal (z-score)” value stood at 8.7 in experiment [1]; 8.39 in [2]; 7.22 with Man(a1-2)Man(a1-3)Man; 8.35 in [3]; 10.5 in experiment [4]; 5.81 in experiment [5]. The “glycan array binding signal (z-score)” value in experiment [6] is 9.42; in [7], 6.36; in [8], 3.98; in [9] it was 0.053; in experiment [10], 0.044; in experiment [11], -0.212. Further, the “glycan array binding signal (z-score)” value in [12] is -0.177; in experiment [13], -0.218; in [14] it was -0.235; in [15] it was -0.208; in experiment [16] it was -0.216; in experiment [17], -0.108. Also, the “glycan array binding signal (z-score)” value was -0.172 in experiment [18], -0.226 in experiment [19] and -0.18 with Neu5Gc(a2-6)GalNAc.
